{"source": "the supplement of paper PMC6555819", "data": [{"system": "PPARg:RXRa 30nM:10nM, anti-RXR (NR concentration 30 nM, RXRa partner concentration 10 nM)", "test": "PBM binding z-score (relative to random genomic background probes); higher = stronger binding; sequences stand for … in GC…GCGATTGACAGCGTAGAATGAAGG", "method_in_brief": "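Scanned fluorescence from custom Agilent 4×180K protein-binding microarrays was regression-normalized. Binding z-scores use random background probes as reference. Ligand-free nuclear receptor dimers were incubated on the arrays for 1 h and detected with antibodies against each partner (one per run).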", "values": [{"sequence": "CGTCCAAGGTCGTAGGAGGTCAGTGAAGACAGAT", "PBM binding z-score": 0.257}, {"sequence": "TCTGCTAGGTCAACGATGATCAGCTAATCTGCTA", "PBM binding z-score": 2.03}, {"sequence": "TCAAATAGGTAAAGGTGAAAGTCGAACGATATGA", "PBM binding z-score": 5}, {"sequence": "TCTATTAGTTGATTAGGGCAACTGAAACAGCGGA", "PBM binding z-score": 3.5}, {"sequence": "AGAATGAGGTAATACGTAGATCAGGGAAGAAAGT", "PBM binding z-score": 0.517}, {"sequence": "ACTATTAGTTGACTTAGGACAACCGATACGACGC", "PBM binding z-score": 0.448}, {"sequence": "AGTCAAAGTTCAGGACGAAGTAACGTAAAGCACG", "PBM binding z-score": 1.78}, {"sequence": "TCTTGTAGATCAAGGGTTAAGAAAGCCGAAGCCT", "PBM binding z-score": 5.41}, {"sequence": "CGAACTAGGTCGGAACAGGACAGTGAAGGATGAT", "PBM binding z-score": 0.0935}, {"sequence": "AGAACGAGGGCAATAAGTTGATAGCACGGGTGGC", "PBM binding z-score": 0.0758}, {"sequence": "AGAACGATGGCACGCTGAGTTGATAGCAGAGTAG", "PBM binding z-score": -0.196}, {"sequence": "GATACAGGGTCAGCTAGAGGACAGAGTATGGAAA", "PBM binding z-score": 1.06}, {"sequence": "TCATATAGGTAAATGCTAGGTGAAAGTGCGATCT", "PBM binding z-score": 3.99}, {"sequence": "GCTAGTTGGTCAGTAAAAGGTCAGACACCGGTCG", "PBM binding z-score": 1.03}, {"sequence": "AGAATGAGGTTACCAAACATCAGGGAAACGCTTG", "PBM binding z-score": 1.04}, {"sequence": "ACTCGGAAGACAAAGGTCAGAGCTACGCCAGTGA", "PBM binding z-score": 2.83}, {"sequence": "ACAGACAGGTTAGTGAAGGTAACTCAGCTGGACG", "PBM binding z-score": -0.22}, {"sequence": "TCTATTAGTTGACTAGGGCAACCGAAACAGCGGA", "PBM binding z-score": 3.68}, {"sequence": "ACTAGCAGGCCAAGTTTGGGTCACTTAAACAAAG", "PBM binding z-score": -0.186}, {"sequence": "CCTACTGGGCCACGAAAGCTCATTGATTCAGTGA", "PBM binding z-score": -0.145}, {"sequence": "ACTAGCAGGCCAGGTTTGGGTCACTCAAACAAAG", "PBM binding z-score": -0.537}, {"sequence": "TAGCCTACGTCAGATCGGGCCAGTATACGCTATA", "PBM binding z-score": -0.34}]}]}
